# Activity calls are given as the source filed them. Calls come from the whole dose curve; as a rule, active = well fitted activation curve with a large enough effect in the repeat runs; inconclusive = weak or mixed curves; inactive = flat fitted curve, though single readings scatter.
# Target: KiSS-1 receptor (Homo sapiens) (UniProt Q969F8)
# Experiment: Human kisspeptin (KISS1R) small molecule agonists, calcium flux assay in KISS1R-HEK293 cells (AID 1920064)
# Conditions: KISS1R-HEK293, calcium flux fluorescence, agonist; series mostly up to 76.8 µM; activation: at the top concentration
# From the text: National Center for Advancing Translational Sciences [NCATS]
# Division of Preclinical Innovation [DPI]
# U.S. Environmental Protection Agency [EPA]
# National Institutes of Environmental Health Sciences [NIEHS]
# National Toxicology Program [NTP]
# U.S. Food and Drug Administration [FDA]
# Kisspeptin and its receptor KISS1R play key roles in mammalian reproduction due to their involvement in the onset of puberty and control of the hypothalamic-pituitary-gonadal axis such as regulates GnRH release from the hypothalamus. The kisspeptin/KISS1R system also plays a direct role in peripheral organs (including the ovary, testis, uterus, and placenta) and is implicated in reproductive diseases such as miscarriage and polycystic ovary syndrome (PCOS). Abnormal KISS1R activity is associated with abnormal puberty, infertility, endometriosis, and hormone-dependent tumors. The KISS1 receptor (KISS1R, also called GPR54), a G-protein-coupled receptor (GPCR), acts (through phospholipase C) to increase intracellular inositol trisphosphate and then release intracellular calcium stores. Cell-based KISS1R-HEK293 assay is using HEK293 cells that have been genetically engineered to express the human KISS1R, which activity can be measured by calcium signaling. A compound/drug can activate (agonist) KISS1R that can be monitored by levels of intracellular calcium.
# KISS1R-HEK293 cells developed by Codex Corp contain human KISS1R gene, which was stably integrated into HEK 293 cells. The compound activation can be detected by fluorescence intensity via calcium flux assay. This cell line has been used to screen the Tox21 10K compound library to identify agonists of KISS1R.
# KISS1R-Hek293 cells were dispensed at 1500 cells/4uL/well in 1536-well black wall/clear bottom plates using a multidrop dispenser. After the assay plates were incubated at a 37 C/5% CO2 incubator for 18 hours, 4 microL of Calcium Dye Solution was added to each well. The plates were incubated at 37 C for 1 hour. And then 23 nL of compounds dissolved in DMSO, positive controls, or DMSO only was transferred to the assay plate by a pin tool station. The fluorescence intensity in the plates was measured using FDSS 7000EX kinetic plate reader with a filter set of Ex/Em=480/540 for 3 min at 1 sec intervals. Each test compound was measured at 15 concentrations and in triplicates.
# % is set by controls: 0 for no effect and ±100 for the full control effect; potency is the fitted concentration of half-maximal effect.
# Sequence of KiSS-1 receptor (Homo sapiens) (Q969F8 whole entry, looked up): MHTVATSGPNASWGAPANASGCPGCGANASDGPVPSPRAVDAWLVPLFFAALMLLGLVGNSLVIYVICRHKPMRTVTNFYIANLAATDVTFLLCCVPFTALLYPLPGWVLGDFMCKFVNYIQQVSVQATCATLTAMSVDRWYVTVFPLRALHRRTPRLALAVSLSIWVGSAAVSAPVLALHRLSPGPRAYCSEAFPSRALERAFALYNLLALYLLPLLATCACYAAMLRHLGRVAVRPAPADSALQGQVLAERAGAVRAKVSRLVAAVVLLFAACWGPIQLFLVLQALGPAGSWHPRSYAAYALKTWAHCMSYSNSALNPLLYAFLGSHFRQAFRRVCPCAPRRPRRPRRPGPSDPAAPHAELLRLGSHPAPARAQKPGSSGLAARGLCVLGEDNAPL
SMILES,activation,Potency
Cc1c(-c2ccccc2)oc2c(C(=O)OCCN3CCCCC3)cccc2c1=O,-0.507% [at 35.3 µM] (inactive),–
CC(CCc1ccc2c(c1)OCO2)NN (stereo not given),-0.0953% [at 35.3 µM] (inactive),–
Cc1ccc(Cl)c(N)c1Cl,1.24% (inactive),–
Cc1ccc(O)c(C(C)(C)C)c1,–,inactive
CCCCCCCCC(CCCCCC)C(=O)O (stereo not given),3.09% (inactive),–
CCCCCOC(=O)c1ccc(O)cc1,1.92% (inactive),–
CC(=O)Nc1ccc(O)cc1,–,inactive
CC(CC=O)CCCC(C)(C)O (stereo not given),-1.85% (inactive),–
Clc1ccc2cc3ccccc3cc2c1,2.49% (inactive),–
C=C1C(=C/C=C2\CCC[C@]3(C)[C@@H]([C@H](C)/C=C/[C@@H](O)C4CC4)CC[C@@H]23)C[C@@H](O)C[C@@H]1O,2.5% [at 35.3 µM] (inactive),–
CCC(C)OC(C)CC (stereo not given),0.617% (inactive),–
CCCCN1C(=O)c2ccccc2C1=O,2.12% (inactive),–
OCCC1CCCCN1 (stereo not given),-0.638% (inactive),–
CSc1ccc(C=O)cc1,0.442% (inactive),–
c1ccc(C[n+]2cccc3ccccc32)cc1,-0.653% (inactive),–
O=C1CN(/N=C/c2ccc([N+](=O)[O-])o2)C(=O)N1,–,inactive
c1ccc(CN(Cc2ccccc2)Cc2ccccc2)cc1,-1.54% (inactive),–
NS(=O)(=O)c1cc2c(cc1Cl)NC(CSCc1ccccc1)=NS2(=O)=O,-1.46% [at 35.3 µM] (inactive),–
Nc1ccc(/C=C/c2ccc(N)cc2S(=O)(=O)O)c(S(=O)(=O)O)c1,-0.667% [at 0.29 µM] (inactive),–
Nc1nc2ccc(OC(F)(F)F)cc2s1,-1.08% [at 35.3 µM] (inactive),–

SMILES,activation,Potency
CCN(CC)CCNC(C(=O)OCCC(C)C)c1ccccc1 (stereo not given),-0.209% [at 35.3 µM] (inactive),–
OC[C@H]1O[C@@H](OCCc2ccc(O)cc2)[C@H](O)[C@@H](O)[C@@H]1O,-0.918% [at 35.3 µM] (inactive),–
Cc1cc2cc3c(C)cc(=O)oc3c(C)c2o1,0% [at 35.3 µM] (inactive),–
COC(=O)c1ccc(C(=O)O)cc1,-4.48% (inactive),–
S=C(S)NCCNC(=S)S,-3.54% (inactive),–
C=C(C)C(=O)OCCOCCOCCOCCOC(=O)C(=C)C,-0.617% (inactive),–
c1cc(C(c2ccc(OCC3CO3)cc2)c2ccc(OCC3CO3)cc2)ccc1OCC1CO1 (stereo not given),0.514% (inactive),–
COc1cc(C(C)=O)ccc1OCCCN1CCC(c2noc3cc(F)ccc23)CC1,-0.0679% [at 35.3 µM] (inactive),–
CCCCCCCC/C=C\CCCCCCCC(=O)OCCOC(=O)CCCCCCC/C=C\CCCCCCCC,4.37% (inactive),–
CCCCc1cc2ccccc2c(OCCN(C)C)n1,6.23% [at 35.3 µM] (inactive),–
NC(=O)c1ccccc1C(N)=O,1.61% (inactive),–
C=Cc1ccncc1,-3.38% (inactive),–
CC(C)=CCCC(C)CCOC=O (stereo not given),-1.81% (inactive),–
C[C@@H](C1=C(CCN(C)C)Cc2ccccc21)c1ccccn1,0.532% [at 35.3 µM] (inactive),–
Nc1ccn(C2CO[C@H](CO)O2)c(=O)n1 (stereo not given in full),–,6.74 µM (active)
O=C1Nc2ccc(Cl)cc2[C@@](C#CC2CC2)(C(F)(F)F)O1,2.25% [at 35.3 µM] (inactive),–
O=C(Cl)c1cc(Cl)cc(Cl)c1,0.141% (inactive),–
CN(C)c1ccc(N=NS(=O)(=O)O)cc1,5.94% (inactive),–
CC(C)(C)CC(C)(C)c1ccc(OCCO)cc1,-0.413% (inactive),–
CC/C(C)=N\O[Si](C)(O/N=C(\C)CC)O/N=C(\C)CC,3.24% (inactive),–

# Source: PubChem BioAssay (Tox21)
